The nature of experiment [1]: Tanguay_ZF_120hpf_JAW_legacy: (Legacy) Oregon State University Tanguay Lab 120 Hour Post-fertilization zebrafish Assay for Jaw Malformation (AID 2283638).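 For AC50: active means more embryos with jaw malformation than DMSO controls.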 A digest of the protocol:
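Binary jaw-malformation call at 120 hpf by brightfield microscopy. Embryos (Tropical 5D strain, chorion removed at 4 hpf) were dosed statically at 6 hpf, one per well, at 28C with 0.64% DMSO. Embryos that died were not scored.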

The nature of experiment [2]: Tanguay_ZF_120hpf_OTIC_legacy: (Legacy) Oregon State University Tanguay Lab 120 Hour Post-fertilization zebrafish Assay for Otic Vesicle Malformation (AID 2283639). A digest of the protocol:
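Binary scoring of otic vesicle defects at 120 hpf in zebrafish (Tropical 5D) held under static exposure at 28C, sealed and shaded, with final DMSO 0.64%. Embryos dying by 24 or 120 hpf excluded; fitted positively against DMSO.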

The nature of experiment [3]: Tanguay_ZF_120hpf_PE_legacy: (Legacy) Oregon State University Tanguay Lab 120 Hour Post-fertilization zebrafish Assay for Pericardial Edema (AID 2283640).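 For AC50: potency for increased incidence of pericardial edema versus DMSO baseline.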 A digest of the protocol: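 Scoring was binary, by brightfield microscopy at 120 hpf, and skipped where mortality occurred. Wild-type embryos were kept under sealed, foil-covered static exposure at 28C in 0.64% (vol/vol) DMSO.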

Experiment [4] is described as follows: Tanguay_ZF_120hpf_SOMI_legacy: (Legacy) Oregon State University Tanguay Lab 120 Hour Post-fertilization zebrafish Assay for Somite Malformation (AID 2283647). A digest of the protocol: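 Binary somite-defect scoring at 120 hpf, omitted for embryos that died, in wild-type (Tropical 5D) zebrafish with chorion removed by pronase at 4 hpf; static exposure began 6 hpf, single embryos per well, 28C, 0.64% DMSO; fitted positive versus DMSO.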

Experiment [5] in a line: Tanguay_ZF_120hpf_PFIN_legacy: (Legacy) Oregon State University Tanguay Lab 120 Hour Post-fertilization zebrafish Assay for Pectoral Fin Malformation (AID 2283648).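 Note: each larva judged yes or no for fin defect by brightfield with dead larvae skipped.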 In outline:
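Binary pectoral fin malformation call at 120 hpf by brightfield microscopy; 5D wild-type zebrafish, chorion removed at 4 hpf, one embryo per well from 6 hpf, static exposure at 28C; DMSO (0.64% final) as baseline.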

A short description of experiment [6]: Tanguay_ZF_120hpf_CFIN_legacy: (Legacy) Oregon State University Tanguay Lab 120 Hour Post-fertilization zebrafish Assay for Caudal Fin Malformation (AID 2283649). A digest of the protocol: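 Binary brightfield scoring of caudal fin defects at 120 hpf after static, light-shielded exposure at 28C from 6 hpf. Tropical 5D embryos, chorion removed with pronase at 4 hpf, final DMSO 0.64%.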

Experiment [7] can be described thus: Tanguay_ZF_120hpf_PIG_legacy: (Legacy) Oregon State University Tanguay Lab 120 Hour Post-fertilization zebrafish Assay for Pigmentation Malformation (AID 2283650). A digest of the protocol:
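Brightfield scoring of pigmentation malformation at 120 hpf, recorded as binary present/absent per larva. Exposure: dechorionated 5D wild-type embryos, one per well, static from 6 hpf at 28C, final DMSO 0.64% (vol/vol). Dead embryos not scored.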

Read-out in experiment [8]: kallikrein-3 (KLK3), KLK3 (gene 354)
Description: LTEA_HepaRG_KLK3: Life Technologies and Expression Analysis (LTEA) Assay for kallikrein-3 (KLK3) using HepaRG (AID 2283652; active = hit-call score of the fitted dose curve at least 0.9, where 1 is the maximum; inactive = score below 0.9). The note with it: mRNA level, 48 h; actives raise or lower the signal. In outline:
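KLK3 transcript levels were measured by TaqMan qRT-PCR with normalisation to three housekeeping genes. HepaRG cultures received chemicals for 48 h at up to 100 uM (half-log, 8 points, 0.5% DMSO vehicle), fitted in both directions against DMSO.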

Read-out in experiment [9]: solute carrier (SLC22A6), SLC22A6 (gene 9356)
Description: LTEA_HepaRG_SLC22A6: Life Technologies and Expression Analysis (LTEA) Assay for solute carrier (SLC22A6) using HepaRG (AID 2283653; active = hit-call score of the fitted dose curve at least 0.9, where 1 is the maximum; inactive = score below 0.9). The note with it: mRNA level, 48 h; actives raise or lower the signal. In outline: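 SLC22A6 transcript was measured by TaqMan qRT-PCR, normalized to three housekeeping genes, after 48 h duplicate exposure of HepaRG cells (100 uM top, half-log steps, 0.5% DMSO); bidirectional fit against vehicle.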

The nature of experiment [10]: Tanguay_ZF_120hpf_SWIM_legacy: (Legacy) Oregon State University Tanguay Lab 120 Hour Post-fertilization zebrafish Assay for Swim Bladder Malformation (AID 2283654).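 Note: swim bladder malformation in each larva scored yes or no under brightfield.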 In outline:
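Tropical 5D embryos dechorionated at 4 hpf; 1 embryo/well from 6 hpf; static, sealed, dark exposure at 28C until 120 hpf; final DMSO 0.64%; 5uM trimethyltin chloride positive control; swim bladder defect recorded yes/no; dead embryos not scored.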

Experiment [11] can be described thus: Tanguay_ZF_120hpf_NC_legacy: (Legacy) Oregon State University Tanguay Lab 120 Hour Post-fertilization zebrafish Assay for Notochord and Tail Malformation (AID 2283656). In outline: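 Binary scoring of notochord distortion by brightfield microscopy; embryos dying were not scored. Wild-type Tropical 5D embryos, chorion removed, exposed singly and statically from 6 to 120 hpf, 28C, sealed, 0.64% DMSO.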

Read-out in experiment [12]: matrix metalloproteinase-1 (MMP1), MMP1 (gene 4312)
Description: LTEA_HepaRG_MMP1: Life Technologies and Expression Analysis (LTEA) Assay for matrix metalloproteinase-1 (MMP1) using HepaRG (AID 2283658; active = hit-call score of the fitted dose curve at least 0.9, where 1 is the maximum; inactive = score below 0.9). The note with it: mRNA level, 48 h; actives raise or lower the signal. A digest of the protocol: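 qRT-PCR (TaqMan, Fluidigm arrays) of MMP1 transcript, normalized against three housekeeping genes and fitted in both directions relative to 0.5% DMSO vehicle. Human HepaRG cultures received duplicate 48 h exposures across 8 points, highest 100 uM with half-log steps.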

Read-out in experiment [13]: Broad substrate specificity ATP-binding cassette transporter ABCG2 (Homo sapiens) (UniProt Q9UNQ0)
The experiment can be described thus: CLD_ABCG2_6hr: CellzDirect (CLD) Gene Expression Assay for ABC Transporter (ABCG2) at 6 hours (AID 2283660). In outline: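 ABCG2 mRNA induction measured by qNPA chemiluminescence in human primary hepatocyte cultures, 6 h post-dose. Chemicals tested at several concentrations against a 0.2% DMSO vehicle; positive-direction fit relative to DMSO.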

Experiment [14] in a line: Tanguay_ZF_120hpf_BRAI_legacy: (Legacy) Oregon State University Tanguay Lab 120 Hour Post-fertilization zebrafish Assay for Brain Malformation (AID 2283641). A digest of the protocol:
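Binary brightfield scoring of brain malformation at 120 hpf in Tropical 5D larvae held under static exposure at 28C (0.64% v/v DMSO), non-mortality endpoints skipped if dead. Positive control: 5uM trimethyltin chloride; fit versus DMSO.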

Experiment [15] in a line: Tanguay_ZF_120hpf_CIRC_legacy: (Legacy) Oregon State University Tanguay Lab 120 Hour Post-fertilization zebrafish Assay for Circulatory Malformation (AID 2283651). A digest of the protocol:
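Binary circulatory malformation call at 120 hpf by brightfield imaging of zebrafish larvae; chorion removed at 4 hpf, static exposure from 6 hpf in sealed dark plates at 28C, final DMSO 0.64%; non-mortality endpoints skipped if embryo died.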

Read-out in experiment [16]: ABC Transporter (ABCB1), ABCB1 (gene 5243)
The experiment can be described thus: CLD_ABCB1_6hr: CellzDirect (CLD) Gene Expression Assay for ABC Transporter (ABCB1) at 6 hours (AID 2283659).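 Note: hits raise ABCB1 transcript above the DMSO vehicle baseline.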 A digest of the protocol:
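ABCB1 transcript measured by quantitative nuclease protection assay, chemiluminescent read-out, 6 h after dosing human hepatocyte cultures (0.2% DMSO vehicle, daily redosing). Activity fitted as increase over DMSO baseline; cytotoxicity flagged by phase-contrast morphology.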

Experiment [17] relates to Thyroperoxidase (TPO), gene 54314. Description: CCTE_Simmons_AUR_rTPO: CCTE's Amplex UltraRed Assay for Thyroperoxidase (TPO) Inhibition, Simmons Lab (AID 2283662).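 For AC50: potency for loss of signal meaning inhibition of peroxidase activity.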 In outline:
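Rat thyroid microsomes (5 ug protein) with 25 uM Amplex UltraRed and 300 uM H2O2 in 200 mM phosphate buffer, 30 min at 37C in dark; fluorescence 544/590 nm. Eight concentrations, 5 nM–87.5 uM final, 0.5% DMSO, triplicate biological replicates.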

Read-out in experiment [18]: xenobiotic metabolism (CYP1A2), CYP1A2 (gene 1544)
The experiment can be described thus: CLD_CYP1A2_6hr: CellzDirect (CLD) Gene Expression Assay for xenobiotic metabolism (CYP1A2) at 6 hours (AID 2283663). A digest of the protocol: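 mRNA levels quantified by quantitative nuclease protection assay with chemiluminescence, 6 h after dosing human primary hepatocyte cultures (two donors) across several concentrations, vehicle 0.2% DMSO. Induction fitted upward versus DMSO; phase-contrast cytotoxicity annotated.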

Experiment [19] is described as follows: Tanguay_ZF_120hpf_TRUN_legacy: (Legacy) Oregon State University Tanguay Lab 120 Hour Post-fertilization zebrafish Assay for Truncated Body (AID 2283655). In outline: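 Binary presence/absence of truncated body is recorded at 120 hpf by brightfield, with non-mortality endpoints skipped after death. Exposure is static from 6 hpf in sealed dark plates at 28C, using dechorionated wild-type zebrafish, 0.64% DMSO.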

Each structure is given as a SMILES string. Inconclusive results are not listed. Active and inactive are the calls of the source. Rule for the calls, unless noted: active = hit-call score of the fitted dose curve at least 0.9, where 1 is the maximum; inconclusive = response in the unintended direction; inactive = score below 0.9.

We go through eight compounds from PubChem BioAssay (EPA / NIEHS).

Chain of Broad substrate specificity ATP-binding cassette transporter ABCG2 (Homo sapiens) (Q9UNQ0 whole entry, looked up): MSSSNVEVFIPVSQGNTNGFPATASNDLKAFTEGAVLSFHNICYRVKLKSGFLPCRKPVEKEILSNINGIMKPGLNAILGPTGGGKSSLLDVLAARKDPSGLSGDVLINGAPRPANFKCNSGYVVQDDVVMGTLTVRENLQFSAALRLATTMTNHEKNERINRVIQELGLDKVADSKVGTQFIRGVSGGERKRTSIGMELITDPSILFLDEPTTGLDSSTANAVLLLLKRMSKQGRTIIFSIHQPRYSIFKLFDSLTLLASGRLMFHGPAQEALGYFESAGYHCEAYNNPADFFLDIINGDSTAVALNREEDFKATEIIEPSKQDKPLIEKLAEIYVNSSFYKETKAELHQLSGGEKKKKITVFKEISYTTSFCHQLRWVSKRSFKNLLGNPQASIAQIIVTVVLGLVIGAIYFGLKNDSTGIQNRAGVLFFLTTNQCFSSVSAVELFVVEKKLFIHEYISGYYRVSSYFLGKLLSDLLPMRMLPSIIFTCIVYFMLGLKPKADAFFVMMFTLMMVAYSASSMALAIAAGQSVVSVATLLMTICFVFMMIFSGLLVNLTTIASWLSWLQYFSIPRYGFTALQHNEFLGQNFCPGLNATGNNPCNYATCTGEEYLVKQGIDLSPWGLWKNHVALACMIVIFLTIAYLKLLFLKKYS

As for `CC(COc1ccc(Oc2ccccc2)cc1)Oc1ccccn1` (centres undefined), the outcome in [1], in experiment [2], in [3], in [4], in experiment [5] and in experiment [6] was inactive. The compound was classed as inactive in experiment [7], in [8], in experiment [9], in experiment [10], in [11] and in experiment [12]. In addition, the outcome in experiment [13] was inactive.
For the compound `C[Si](Cn1cncn1)(c1ccc(F)cc1)c1ccc(F)cc1`, the AC50 is 13.4 µM (active) in [1]; 12.7 µM (active) in experiment [2]; 9.78 µM (active) in experiment [3]; 47 µM (active) in experiment [14]; 47.7 µM (active) in experiment [4]; 20.9 µM (active) in [5]. In addition, the AC50 in experiment [6] was 36 µM (active). Moreover, the compound was called inactive in [7], in experiment [15], in [10] and in experiment [13].
On to `C#CCC1=C(C)C(OC(=O)C2C(C=C(C)C)C2(C)C)CC1=O` (centres undefined), for which the compound was classed as inactive in experiment [1], in experiment [2], in experiment [3], in experiment [5], in experiment [6] and in [7]. The call in [15], in experiment [10], in experiment [16], in experiment [13] and in experiment [18] was inactive. For the same compound, the AC50 in experiment [17] is 40.2 µM (active).
On to `COP(=O)(NC(C)=O)SC` (centres undefined), for which the call in experiment [1], in experiment [2], in experiment [3], in experiment [5], in experiment [6] and in experiment [7] was inactive. Besides, the outcome in experiment [15], in [10] and in experiment [13] was inactive. In [17], the AC50 was 31.8 µM (active).
Consider `COP(=O)(OC)SCn1c(=O)oc2cc(Cl)cnc21`, for which the AC50 in experiment [1] is 15.9 µM (active); in [3], 11.2 µM (active); in experiment [17], 7.84 µM (active). For the same compound, the outcome in [2], in [14], in experiment [4], in [6], in experiment [7] and in experiment [15] was inactive. Also, the outcome in experiment [10], in experiment [19], in experiment [11] and in [13] was inactive.
Take `CSc1nnc(C(C)(C)C)c(=O)n1N`: the outcome in [1], in experiment [2], in experiment [3], in experiment [4], in [6] and in experiment [15] was inactive. Besides, the compound was classed as inactive in experiment [10], in [19], in experiment [11], in experiment [16] and in experiment [13].
As to `O=c1ccc(=O)[nH][nH]1`, the call in [1], in experiment [2], in experiment [3], in experiment [14], in experiment [5] and in experiment [6] was inactive. In addition, the result in [7], in [10], in experiment [19], in experiment [16], in experiment [13] and in experiment [17] was inactive. For the same compound, the call in experiment [18] was inactive. For the same compound, in experiment [11], the AC50 was 41.6 µM (active).
For the compound `COP(=O)(OC)C(O)C(Cl)(Cl)Cl` (centres undefined), the compound was called inactive in [1], in experiment [2], in [3], in experiment [14], in [6] and in [7]. In addition, the result in experiment [15], in [10], in [11] and in [13] was inactive.
